High-throughput results (PubChem BioAssay)
Hits are enriched below; roughly 4.9% of the tested compounds scored in any of these assays.
NLRP3 yeast inh = inhibitors of NALP3 inflammasome in yeast; Yeast reconstituted NLRP3/ASC/caspase-1, beta-gal luminescence, 24 h; actives 0.39% (n = 330,000); inhibition, % at 10 µM; AID 2825;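 active means inhibition of 50% or more; inactive means inhibition below 50%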;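 further: plate controls were induced DMSO wells for no effect and uninduced yeast grown without galactose for full effect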
TIM10 inh = inhibits growth of TIM10 yeast strain. S. cerevisiae TIM10 strain growth, BacTiter-Glo luminescence, 24 h. inhibition, % at 10 µM. actives 1.4% (n = 330,000). AID 463195;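 active means inhibition of 40% or more at the single tested concentration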;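 further: wild-type TIM10 isogenic control strain grown at permissive 25 °C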
tim10-1 inh = growth inhibitors of tim10-1 mutant yeast; inhibition, % at 20 µM; S. cerevisiae tim10-1 ts strain growth, BacTiter-Glo, 24 h; actives 2.2% (n = 330,000);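 active means inhibition of at least 40%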;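 further: mutant grown at 25 °C; 0% = DMSO wells with yeast and 100% = wells holding no yeast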
NALP1 yeast inh = NALP1 inhibition | S. cerevisiae NALP1/ASC/caspase-1 growth, X-gal OD620, 72 h | inhibition, % at 10 µM | actives 0.61% (n = 280,000) | AID 2071; in the data active means inhibition mostly above about 24%, no sharp cut-off; inactive means mostly below about 32%
SKKanGAS inh = blocks kanamycin growth of S. pyogenes SKKanGAS strain; BacTiter-Glo, 6 h; inhibition, % at 7.5 µM; actives 1.3% (n = 300,000);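 active means mean replicate score, as percent of positive control median, at least 50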;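 further: strain carries kanamycin resistance gene driven by streptokinase promoter and grows in 40 µg/ml kanamycin; loss of luminescence reflects streptokinase promoter inhibition or plain growth inhibition; 0% = median of DMSO wells and 100% = positive control at its reference dose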
tim23-1 inh = growth inhibitors of tim23-1 mutant yeast | S. cerevisiae tim23-1 growth, BacTiter-Glo luminescence, 24 h | inhibition, % at 20 µM | actives 1.3% (n = 330,000) | AID 463212;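 active means growth inhibition of the mutant yeast at or above 50%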;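 further: temperature-sensitive mutant grown at 25 °C; plate controls were DMSO-treated mutant yeast for no effect and medium wells lacking yeast for full effect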
TIM10 conf = confirmation of TIM10 yeast growth inhibitors; actives 63% (n = 4,600); S. cerevisiae tim10 strain growth, BacTiter-Glo luminescence, 24 h; shares compounds with TIM10 inh; inhibition, % at 10 µM;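 active means inhibition of yeast growth at or above a set limit in either of two replicates at 10 µM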;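 further: this counterscreen used the strain with wild-type TIM10; 0% = yeast with DMSO and 100% = medium wells lacking yeast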
An asterisk follows results filed as active.

Screening COc1ccc(-c2cn3cc(C(F)(F)F)cc(Cl)c3n2)cc1 returned NLRP3 yeast inh 32.6, TIM10 inh 51.5*, tim10-1 inh 28.8, NALP1 yeast inh 3.4, SKKanGAS inh -1.0, tim23-1 inh 30.8 and TIM10 conf 37.1*.
Screening CCOC(=O)CCCCCC(=O)Nc1ccc2c(c1)CC(=O)N([C@H](C)CO)C[C@H](C)[C@H](CN(C)S(=O)(=O)c1ccc(OC)cc1)O2 returned NLRP3 yeast inh 15.6, TIM10 inh -0.3, tim10-1 inh 8.2 and tim23-1 inh 5.3.
Screening CC(C)CCNC(=O)c1ccc(C2SCC(=O)N2Cc2ccco2)cc1 (configuration not stated) returned NLRP3 yeast inh 10.9, TIM10 inh 53.6*, tim10-1 inh 25.7, NALP1 yeast inh 1.0, SKKanGAS inh -1.4, tim23-1 inh 6.0 and TIM10 conf 1.6.
`COc1ccc(OC)c(/C=C/C(=O)c2ccc(Cl)cc2)c1` gave NLRP3 yeast inh -9.5, TIM10 inh 45.4*, tim10-1 inh 36.3, NALP1 yeast inh 20.3, SKKanGAS inh -22.6, tim23-1 inh 40.2 and TIM10 conf 32.2*.
`COc1ccc(C)cc1NC(=O)n1ncc2cc(Cl)ccc21` gave NLRP3 yeast inh 13.7, TIM10 inh 14.0, tim10-1 inh 0.1, NALP1 yeast inh 18.5, SKKanGAS inh 13.2 and tim23-1 inh 14.4.
`CC1Cc2ccccc2N1C1=NS(=O)(=O)c2ccccc21` (configuration not stated) gave NLRP3 yeast inh -0.4, TIM10 inh 41.8*, tim10-1 inh 28.1, NALP1 yeast inh -10.6, SKKanGAS inh 5.1, tim23-1 inh 31.0 and TIM10 conf 10.3.
CC(C)c1ccc(S(=O)(=O)N2CCN(C(=S)NCc3ccco3)CC2)cc1 was read as NLRP3 yeast inh 12.9, TIM10 inh 49.4*, tim10-1 inh 39.7, NALP1 yeast inh 1.3, SKKanGAS inh 5.1, tim23-1 inh 39.6 and TIM10 conf -31.5.
Screening CSc1nc(-c2ccccc2)nn1C(=O)c1ccc(C)cc1 returned NLRP3 yeast inh 21.1, TIM10 inh 41.9*, tim10-1 inh 29.4, NALP1 yeast inh 14.3, SKKanGAS inh -0.2, tim23-1 inh 40.7 and TIM10 conf 42.3*.
CCn1c(SCC(=O)NC2CCCC2)nnc1-c1ccccn1 was read as NLRP3 yeast inh 24.5, TIM10 inh -4.8, tim10-1 inh -3.9, NALP1 yeast inh 8.1, SKKanGAS inh -5.8 and tim23-1 inh -9.1.
O=C1NC(=S)S/C1=C\c1cc2ccccc2nc1N1CCCCC1 was read as NLRP3 yeast inh 34.3, TIM10 inh 36.4, tim10-1 inh 5.6, NALP1 yeast inh 17.4, SKKanGAS inh 40.6 and tim23-1 inh 38.4.
For Cc1ccccc1COc1ccc(/C=C(\C#N)C(N)=O)cc1 the results were NLRP3 yeast inh 18.9, TIM10 inh 10.0, tim10-1 inh 2.7, NALP1 yeast inh 14.0, SKKanGAS inh 13.9 and tim23-1 inh 11.5.
For Cc1ccsc1C(=O)OCC(=O)NC1CCCCC1C (configuration not stated) the results were NLRP3 yeast inh 7.7, TIM10 inh 1.8, tim10-1 inh 10.3 and tim23-1 inh 25.0.
Screening COc1ccc(/C=N/Nc2nc(Nc3ccccc3)nc(N3CCCCC3)n2)c(OC)c1 returned NLRP3 yeast inh 21.8, TIM10 inh 40.9*, tim10-1 inh 29.6, NALP1 yeast inh 17.1, SKKanGAS inh 19.2, tim23-1 inh 24.9 and TIM10 conf -32.5.
O=C(O)c1cc(-c2ccc(Cl)cc2)n(-c2ccc(F)cc2)n1 was read as NLRP3 yeast inh 2.8, TIM10 inh 3.4, tim10-1 inh 22.3, NALP1 yeast inh 5.1, SKKanGAS inh -4.9 and tim23-1 inh 10.5.
For Cc1ccc(S(=O)(=O)N2CCN(C(C)CC(=O)O)CC2)cc1 (configuration not stated) the results were NLRP3 yeast inh 15.5, TIM10 inh 4.7, tim10-1 inh 9.1, NALP1 yeast inh 5.6, SKKanGAS inh -4.6 and tim23-1 inh 19.4.
